NOMO-1 viab: STK33 inhibitor candidate reducing NOMO-1 cell viability | NOMO-1 AML viability, CellTiter-Glo luminescence, 72 h | inhibition, % (test concentration not listed) | hit rate 7.5% among 37,000; in the data active means inhibition above about 80%; inconclusive means no clear call, values can overlap the other calls
Shh pathway inh: Sonic Hedgehog pathway inhibition. inhibition, % (no concentration beside the values). Shh-LIGHT2 Gli-luciferase reporter, 30 h. hit rate 2.1% among 22,000. AID 2313;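 active means mean inhibition across valid replicates above about 65%, limit read from the data; inconclusive means mean under the limit, yet half or more replicates past it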;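 further: pathway switched on by Shh-conditioned medium diluted 1 in 25 in low serum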
MITF inhib: blocks MITF activity | TRPM1 promoter luciferase, luminescence, 24 h | inhibition, % (test concentration not listed) | hit rate 0.28% among 37,000; in the data active means inhibition above about 85%; inconclusive means no clear call, values can overlap the other calls; inactive means below about 68%;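 further: human melanocyte line stably carrying TRPM1 promoter luciferase reporter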
PD-1 reverse act: activators reversing PD-1 mediated T-cell inhibition; AID 2316; activation, % (concentration not given with the values); 29,000 tested, under 10 active; primary human CD4 T cells, PD-L1 beads, CellTiter-Glo 96 h; call rule not given here;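 further: 0% = median vehicle wells and 100% = positive control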
The depositor's hits bear a star; ? = inconclusive; . = not tested or not shown. Compounds with a hit are over-represented: about 7.9% of the library has one in this group of screens.

SMILES | NOMO-1 viab | Shh pathway inh | MITF inhib | PD-1 reverse act
C=CS(=O)(=O)c1ccc(OC)c(N)c1 | 120* | 83* | 58 | -33
CCC(Sc1n[nH]c(N)n1)C(=O)Nc1ccc(C)cc1C (stereo unspecified) | 12 | . | 3 | .
C[C@H]1CN([C@@H](C)CO)C(=O)c2cccc(NC(=O)CCCCCC(=O)Nc3ccccc3N)c2O[C@H]1CN(C)S(=O)(=O)c1ccccc1 | 65 | . | -1 | 0
C[n+]1cc(C(=O)NCCC[N+]2(C)CCCC2)ccc1/C=N/O | 34 | -10 | -10 | 0
C[C@@H]1CN([C@H](C)CO)C(=O)c2cccc(NC(=O)CCCCCC(=O)Nc3ccccc3N)c2O[C@H]1CN(C)S(=O)(=O)c1ccc(Cl)cc1 | 121* | . | 12 | 0
C[C@@H]1CN([C@@H](C)CO)C(=O)c2cc(NC(=O)Nc3cccc4ccccc34)ccc2O[C@H]1CN(C)Cc1ccc(C(F)(F)F)cc1 | 87* | -23 | 8 | 1
C[C@@H]1CN([C@H](C)CO)C(=O)c2cc(NC(=O)Nc3ccc(C(F)(F)F)cc3)ccc2O[C@H]1CN(C)C(=O)Nc1ccc(F)cc1 | 35 | . | 11 | -2
Cc1ccccc1C(=O)N1N=C(c2ccc(Br)cc2)CC1c1nc2ccccc2[nH]1 (stereo unspecified) | 56 | . | 11 | -1
COc1ccc(S(=O)(=O)Nc2ccc3c(c2)C(=O)N([C@H](C)CO)C[C@@H](C)[C@H](CN(C)Cc2ccc(-c4ccccc4)cc2)O3)cc1 | 17 | . | -3 | 2
COc1ccc(CC(N)C(=O)N[C@H]2[C@@H](O)[C@H](n3cnc4c(N(C)C)ncnc43)O[C@@H]2CO)cc1 (stereo partly specified) | 98* | 97* | 92* | -25
Cn1nnnc1SCC(=O)c1ccc(O)c(O)c1 | 31 | . | -20 | -1
Cc1cc(C(=O)Nc2cccc3c2O[C@H](CN(C)Cc2ccc(Cl)c(Cl)c2)[C@H](C)CN([C@@H](C)CO)C3=O)n(C)n1 | 11 | 2 | -12 | -3
C[C@@H]1CN([C@H](C)CO)C(=O)c2cccc(NC(=O)Nc3ccc(F)cc3)c2O[C@H]1CN(C)Cc1ccccc1 | 100* | 10 | 51 | -6
CCN(CCS(=O)(=O)c1ccc(Cl)cc1)S(=O)(=O)c1ccc(Cl)cc1 | -19 | . | -7 | 0
COc1ccc(C2C3=C(CC(C)(C)CC3=O)Nc3ccccc3N2C(C)=O)cc1COc1ccc(F)cc1 (stereo unspecified) | 9 | . | -20 | 0
CS(=O)(=O)N(CC(=O)Nc1cccc(C(F)(F)F)c1)c1ccc(Br)cc1 | 64 | . | -23 | -7
C[C@H]1CN([C@@H](C)CO)C(=O)c2cc(NC(=O)CCC(F)(F)F)ccc2O[C@H]1CN(C)Cc1ccc(C(=O)Nc2ccccc2N)cc1 | 106* | . | 5 | -2
C[C@@H]1CCCCO[C@@H](CN(C)S(=O)(=O)c2ccc(Cl)cc2)[C@@H](C)CN([C@H](C)CO)C(=O)c2cc(NC(=O)c3ccccc3)ccc2O1 | 88* | 46 | 31 | -4
COc1cc(=O)oc(C(C)C(C)O)c1CO (stereo unspecified) | -5 | 11 | 4 | 0
CCOC(=O)CS(=O)(=O)c1nc(-c2ccc(F)cc2)cc(C(F)(F)F)n1 | 135* | . | 42 | -16
O=C(CN1C(=O)c2ccccc2S1(=O)=O)Nc1ccc2c(c1)OCCO2 | -8 | . | 51 | .
C=C(C(=O)O[C@H]1C/C=C(/C)C[C@H](O)[C@H]2[C@H](C)C(=O)O[C@@H]2/C=C\1C)[C@@H]1CCC(=C)[C@@H]2C[C@H](O[C@@H]3O[C@H](COC(=O)CC(=O)O)[C@@H](O)[C@H](O)[C@H]3O)C(=C)[C@@H]2C1 | 105* | -2 | 2 | -3
Cc1ccc(C(=O)NC(=O)CSc2nnnn2-c2ccccc2)cc1 | -2 | . | -22 | 1
COc1ccc(S(=O)(=O)Nc2ccc3c(c2)C(=O)N([C@@H](C)CO)C[C@@H](C)[C@H](CN(C)Cc2ccc(C(F)(F)F)cc2)O3)cc1 | 113* | -5 | 15 | 1
Cc1ccc(S(=O)(=O)Nc2ccc3c(c2)C(=O)N([C@@H](C)CO)C[C@@H](C)[C@@H](CN(C)C(=O)Nc2ccc(C(F)(F)F)cc2)O3)cc1 | 111* | -12 | 12 | -3
SMILES | NOMO-1 viab | Shh pathway inh | MITF inhib | PD-1 reverse act
COC(=O)COc1cccc(NC(=O)c2ccc(-c3ccccc3)cc2)c1 | 113* | . | 33 | -3
C[C@@H]1CN([C@@H](C)CO)C(=O)c2cccc(NC(=O)c3nc4ccccc4s3)c2O[C@@H]1CN(C)S(=O)(=O)c1ccccc1 | 102* | -44 | 37 | 0
O=C(Oc1cccc2ccccc12)c1ccccc1 | 40 | -10 | 1 | -1
C[C@H]1CN([C@@H](C)CO)C(=O)c2cccc(NC(=O)Nc3ccc(F)cc3)c2O[C@H]1CN(C)Cc1ccc(C(=O)Nc2ccccc2N)cc1 | 127* | . | -14 | -5
C[C@H]1CN([C@@H](C)CO)C(=O)c2cccc(NC(=O)Nc3ccc4c(c3)OCO4)c2O[C@H]1CN(C)Cc1ccc(C(F)(F)F)cc1 | 15 | -54 | -3 | 0
C[C@@H]1CN([C@@H](C)CO)C(=O)c2cc(NC(=O)Nc3ccc(C(F)(F)F)cc3)ccc2O[C@H]1CN(C)S(=O)(=O)c1cccs1 | 93* | . | -7 | .
C[C@H](CO)N1C[C@H](C)[C@H](CN(C)Cc2ccc(-c3ccccc3)cc2)Oc2ccc(NC(=O)CCCCCC(=O)Nc3ccccc3N)cc2CC1=O | 139* | . | 45 | -3
CSc1nc2ccc(S(=O)(=O)NCCOc3ccc(Cl)cc3)cc2s1 | 1 | . | -8 | 1
NC(=S)/N=C1\CCCCC1=C1CCCCC1 | 17 | -7 | 6 | -2
CO[C@H]1C[C@@H]2CC[C@@H](C)[C@@](O)(O2)C(=O)C(=O)N2CCCC[C@H]2C(=O)O[C@H](C(C)CC2CC[C@@H](O)[C@H](OC)C2)CC(=O)[C@H](C)/C=C(\C)[C@@H](O)[C@@H](OC)C(=O)[C@H](C)C[C@H](C)/C=C/C=C/C=C\1C (stereo partly specified) | 40 | 2 | 32 | -5
COc1ccc(NC(=O)Nc2ccc3c(c2)C(=O)N([C@@H](C)CO)C[C@H](C)[C@H](CN(C)Cc2ccncc2)O3)cc1 | 103* | . | 5 | 1
COc1ccc(S(=O)(=O)Nc2ccc3c(c2)CC(=O)N([C@H](C)CO)C[C@H](C)[C@H](CN(C)Cc2ccc(Cl)c(Cl)c2)O3)cc1 | 98* | . | -10 | .
O=C(Nc1ccc(-c2ccccc2)cc1)C1CC1c1ccccc1 (stereo unspecified) | 32 | 39 | 23 | 0
O=C(CC1Nc2cccc3cccc(c23)NC1=O)Nc1ccc([N+](=O)[O-])cc1 (stereo unspecified) | 124* | . | 55 | -10
COc1ccc(N(CC(=O)Nc2c(C)cc(C)cc2C)S(C)(=O)=O)cc1Cl | 15 | . | 8 | 2
C[C@H](CO)N1C[C@H](C)[C@H](CN(C)Cc2ccc3c(c2)OCO3)Oc2ccc(NC(=O)Cc3ccccc3)cc2C1=O | 109* | 2 | -7 | -2
COC(CC(c1c(O)cc2cc(C)oc(=O)c2c1O)c1c(O)cc2cc(C)oc(=O)c2c1O)C(=O)O (stereo unspecified) | 7 | 9 | 2 | 1
O=c1cc(CSc2n[nH]c(=O)n2-c2ccccc2)c2ccc(O)cc2o1 | -10 | -11 | 0 | -1
C[C@@H]1CN([C@H](C)CO)C(=O)Cc2cc(NC(=O)Nc3cccc4ccccc34)ccc2O[C@@H]1CN(C)CC1CCCCC1 | 87* | -3 | 16 | -3
C[C@@H]1CN([C@@H](C)CO)C(=O)Cc2cc(NC(=O)Cc3cn(C)c4ccccc34)ccc2O[C@@H]1CN(C)Cc1ccc(Oc2ccccc2)cc1 | 115* | -3 | 16 | -5
CC(=O)Nc1cc2ccccc2oc1=O | 41 | -35 | -10 | .
C[C@H]1CN([C@@H](C)CO)C(=O)c2cc(NC(=O)Nc3ccc(C(F)(F)F)cc3)ccc2O[C@@H]1CN(C)C(=O)Nc1ccc(F)cc1 | 14 | -9 | 8 | -3
C[C@@H]1CN([C@@H](C)CO)C(=O)c2cccc(NC(=O)Nc3ccc(F)cc3)c2O[C@H]1CN(C)Cc1ccc2c(c1)OCO2 | 113* | -34 | 38 | -7

Screens: PubChem BioAssay, Broad Institute
